Active and inactive are the calls of the source. How the source made its calls: active means hit-call score of the fitted dose curve at least 0.9, where 1 is the maximum; inactive means score below 0.9.
Legend:
[1] = read-out: Vascular endothelial growth factor receptor 2 (Homo sapiens) (UniProt P35968); assay: BSK_4H_VEGFRII: BioMAP Diversity Plus: 4H Assay for Vascular endothelial growth factor receptor 2 (VEGFR2) Biomarker Activity (AID 2283031); settings: primary human endothelial cells (HUVEC); actives raise or lower the signal
Summary of the method: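 Primary human umbilical vein endothelial cells in the BioMAP 4H system were dosed with test chemical, and 24 h later VEGFRII was measured by ELISA. Activity was fitted bidirectionally against DMSO as negative control and baseline.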

[2] = read-out: Human Leukocyte Antigen - DR isotype (HLADR), HLA-DRA (gene 3122); assay: BSK_BE3C_HLADR: BioMAP Diversity Plus: BE3C Assay for Human Leukocyte Antigen - DR isotype (HLADR) Biomarker Activity (AID 2283032); settings: primary human bronchial epithelial cells; actives raise or lower the signal
Summary of the method: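 Signal came from an ELISA for HLA-DR in human bronchial epithelial primary cells harvested 24 h after treatment; gain- and loss-of-signal fitting used DMSO controls as reference.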

[3] = read-out: Vascular cell adhesion molecule 1 (VCAM1), VCAM1 (gene 7412); assay: BSK_4H_VCAM1: BioMAP Diversity Plus: 4H Assay for Vascular cell adhesion molecule 1 (VCAM1) Biomarker Activity (AID 2283033); settings: primary human endothelial cells (HUVEC); actives raise or lower the signal;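 further: cell-surface VCAM-1 protein measured by ELISA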
Summary of the method: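 Endpoint derived from bidirectional fitting against DMSO controls of VCAM-1 ELISA signal in umbilical vein endothelial cells sampled at 24 h following treatment.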

[4] = read-out: Interferon-gamma inducible Protein 10 (IP10), CXCL10 (gene 3627); assay: BSK_BE3C_IP10: BioMAP Diversity Plus: BE3C Assay for Interferon-gamma inducible Protein 10 (IP10) Biomarker Activity (AID 2283034); settings: primary human bronchial epithelial cells; actives raise or lower the signal
Summary of the method: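 Using primary human bronchial epithelial cultures, the assay captures IP-10 by ELISA one day (24 h) after exposure. Parallel SRB staining of total protein flags overt cytotoxicity. Fits run bidirectionally relative to DMSO.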

[5] = read-out: Monokine induced gamma interferon (MIG), CXCL9 (gene 4283); assay: BSK_BE3C_MIG: BioMAP Diversity Plus: BE3C Assay for Monokine induced gamma interferon (MIG) Biomarker Activity (AID 2283035); settings: primary human bronchial epithelial cells; actives raise or lower the signal;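 further: MIG protein measured by ELISA in BE3C cultures after 24 h of dosing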
Summary of the method: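 MIG level was determined by ELISA after 24 h chemical treatment of primary human bronchial epithelial cells. Values were fitted bidirectionally with DMSO as the negative control and activity baseline.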

[6] = read-out: Transforming growth factor beta 1 (TGFb1), TGFB1 (gene 7040); assay: BSK_BE3C_TGFb1: BioMAP Diversity Plus: BE3C Assay for Transforming growth factor beta 1 (TGFb1) Biomarker Activity (AID 2283036;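 further: TGF-b1 protein level measured by ELISA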); settings: primary human bronchial epithelial cells; actives raise or lower the signal
Summary of the method: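 In this human primary bronchial epithelial system, an ELISA quantified TGF-b1 one day after dosing. Endpoint changes in either direction were fitted relative to DMSO.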

[7] = read-out: Plasminogen activator inhibitor-1 (PAI1), SERPINE1 (gene 5054); assay: BSK_BE3C_PAI1: BioMAP Diversity Plus: BE3C Assay for Plasminogen activator inhibitor-1 (PAI1) Biomarker Activity (AID 2283037); settings: primary human bronchial epithelial cells; actives raise or lower the signal
Summary of the method: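 PAI-1 biomarker levels in treated human bronchial epithelial cells are determined by ELISA at 24 h. Both increases and decreases relative to DMSO are fitted.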

[8] = read-out: urokinase plasminogen activator (uPA), PLAU (gene 5328); assay: BSK_BE3C_uPA: BioMAP Diversity Plus: BE3C Assay for urokinase plasminogen activator (uPA) Biomarker Activity (AID 2283038); settings: primary human bronchial epithelial cells; actives raise or lower the signal;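 further: uPA protein level quantified by ELISA in cell cultures; uPA read one day after compound addition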
Summary of the method: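 Human primary bronchial epithelial cells were exposed to chemical for 24 h, then uPA levels were measured by ELISA. Responses were fitted bidirectionally against DMSO as negative control and baseline. Parallel SRB staining of total protein gauged overt cytotoxicity.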

[9] = read-out: Urokinase-type plasminogen activator receptor (uPAR), PLAUR (gene 5329); assay: BSK_BE3C_uPAR: BioMAP Diversity Plus: BE3C Assay for Urokinase-type plasminogen activator receptor (uPAR) Biomarker Activity (AID 2283039); settings: primary human bronchial epithelial cells; actives raise or lower the signal;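 further: cells exposed to compound for one day before measurement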
Summary of the method: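 A uPAR ELISA serves as the readout, taken 24 h after treating primary human bronchial epithelial cells. Responses in either direction are fitted against DMSO, which defines baseline activity.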

[10] = read-out: Interleukin-6 (IL6), IL6 (gene 3569); assay: BSK_CASM3C_IL6: BioMAP Diversity Plus: CASM3C Assay for Interleukin-6 (IL6) Biomarker Activity for (AID 2283040); settings: primary human coronary artery smooth muscle cells; actives raise or lower the signal
[11] = read-out: Tissue plasminogen activator (tPA), PLAT (gene 5327); assay: BSK_BE3C_tPA: BioMAP Diversity Plus: BE3C Assay for Tissue plasminogen activator (tPA) Biomarker Activity (AID 2283041); settings: primary human bronchial epithelial cells; actives raise or lower the signal;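 further: tPA level quantified by ELISA one day after compound addition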
Summary of the method: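 Bidirectional curve fitting relative to DMSO defined activity, with tPA detected by ELISA in chemically treated human bronchial epithelial primary cells at 24 hours.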

[12] = read-out: Interleukin-8 (IL8), CXCL8 (gene 3576); assay: BSK_CASM3C_IL8: BioMAP Diversity Plus: CASM3C Assay for Interleukin-8 (IL8) Biomarker Activity (AID 2283042); settings: primary human coronary artery smooth muscle cells; actives raise or lower the signal;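 further: IL-8 protein level quantified by ELISA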
[13] = read-out: Human Leukocyte Antigen - DR isotype (HLADR), HLA-DRA (gene 3122); assay: BSK_CASM3C_HLADR: BioMAP Diversity Plus: CASM3C Assay for Human Leukocyte Antigen - DR isotype (HLADR) Biomarker Activity (AID 2283043); settings: primary human coronary artery smooth muscle cells; actives raise or lower the signal;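 further: cell-surface HLA-DR protein level quantified by ELISA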
[14] = read-out: Macrophage colony-stimulating factor (MCSF), CSF1 (gene 1435); assay: BSK_CASM3C_MCSF: BioMAP Diversity Plus: CASM3C Assay for Macrophage colony-stimulating factor (MCSF) Biomarker Activity (AID 2283044); settings: primary human coronary artery smooth muscle cells; actives raise or lower the signal;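 further: M-CSF protein amount quantified by ELISA after 24 h exposure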
[15] = read-out: Low-density lipoprotein receptor (LDLR), LDLR (gene 3949); assay: BSK_CASM3C_LDLR: BioMAP Diversity Plus: CASM3C Assay for Low-density lipoprotein receptor (LDLR) Biomarker Activity (AID 2283045); settings: primary human coronary artery smooth muscle cells; actives raise or lower the signal;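 further: LDLR protein level on the cell surface quantified by ELISA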
[16] = read-out: Monocyte Chemoattractant Protein-1 (MCP1), CCL2 (gene 6347); assay: BSK_CASM3C_MCP1: BioMAP Diversity Plus: CASM3C Assay for Monocyte Chemoattractant Protein-1 (MCP1) Biomarker Activity (AID 2283046); settings: primary human coronary artery smooth muscle cells; actives raise or lower the signal;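 further: MCP-1 level quantified by ELISA 24 h after dosing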
[17] = BSK_CASM3C_Proliferation: Cell Proliferation Assessment in the BioMAP Diversity Plus: CASM3C Assay (AID 2283047); settings: primary human coronary artery smooth muscle cells;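 further: sulforhodamine B total protein stain as relative cell number at 560 nm; sub-confluent cells exposed 48 h before staining; fitted both ways against DMSO so gain or loss of cell number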
[18] = read-out: Monokine induced gamma interferon (MIG), CXCL9 (gene 4283); assay: BSK_CASM3C_MIG: BioMAP Diversity Plus: CASM3C Assay for Monokine induced gamma interferon (MIG) Biomarker Activity (AID 2283048); settings: primary human coronary artery smooth muscle cells; actives raise or lower the signal
[19] = read-out: serum amyloid A (SAA), SAA1 (gene 6288); assay: BSK_CASM3C_SAA: BioMAP Diversity Plus: CASM3C Assay for serum amyloid A (SAA) Biomarker Activity (AID 2283049); settings: primary human coronary artery smooth muscle cells; actives raise or lower the signal;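 further: SAA protein level quantified by ELISA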
[20] = BSK_CASM3C_SRB: Viability Assessment in the BioMAP Diversity Plus: CASM3C Assay (AID 2283050); settings: primary human coronary artery smooth muscle cells

Measured: outcome

OC[C@@H](O)[C@@H](O)[C@H](O)[C@H](O)CO
inactive: all assays above

O=C(O)Cc1ccccc1Nc1c(Cl)cccc1Cl
inactive: all assays above

Cc1ccc(Cl)cc1
inactive: all assays above

CCCCCCC(=O)OCC
inactive: all assays above

Cc1ccc(N(C)C)cc1
inactive: all assays above

O=C(OCCCCCOC(=O)c1ccccc1)c1ccccc1
not listed: [4]
inactive: all other assays above

C[Si]1(C)O[Si](C)(C)O[Si](C)(C)O[Si](C)(C)O1
not listed: [4]
inactive: all other assays above

Reference: PubChem BioAssay (EPA / NIEHS)
